Data taken from PubChem BioAssay (NCATS).
Results filed as inconclusive are left out. A number with no mark means an inactive call. Calls of active or inactive are those of the source. The call rests on the fitted dose curve; in most records, active means well fitted cell-killing curve with a large enough effect; inconclusive means small, poorly fitted or top-dose-only effect, or effect the other way; inactive means flat fitted curve, though single readings scatter.

tested on: SKOV3; assay: Primary qHTS to identify gynecologic anti-cancer compounds using libraries of approved drugs and bioactive compounds (AID 1345084); conditions: Gynecologic cancer cell panel viability, ATPlite luminescence, 48 h; series mostly up to 57.5 µM; further: nearly all actives have a fitted effect of over 55% in size
Method in brief: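 Measured: luminescence after ATPlite addition (15 min, RT). Exposure: 48 h, 37 C, 5% CO2.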
On the % scale 0 is the no-effect control and ±100 the full control effect; potency means the concentration at half of the fitted maximal effect.

Row | Structure (SMILES) | Potency | activity change, negative = cytotoxicity
1 | C=CS(=O)(=O)NC1CCN(C(=O)CNc2cc(I)c(Cl)cc2OC)CC1 | inactive | –
2 | C=CC(=O)Nc1cccc(Nc2nc(Nc3ccc(NC4CN(CCF)C4)cc3OC)ncc2C(F)(F)F)c1 | 12.6 µM (active) | –
3 | COC(=O)C1=CO[C@@H](O[C@@H]2O[C@H](CO)[C@@H](O)[C@H](O)[C@H]2O)[C@H]2[C@@H]1C=C[C@]21C=C([C@H](C)OC(=O)/C=C/c2ccc(O)cc2)C(=O)O1 | 8.91 µM (active) | –
4 | CC(=O)O[C@H]1CC(C)(C)CC2[C@]13CO[C@@]21CCC2[C@@]4(C)CC[C@H](O[C@@H]5OC[C@H](O[C@@H]6O[C@H](CO)[C@@H](O)[C@H](O)[C@H]6O[C@@H]6OC[C@@H](O)[C@H](O)[C@H]6O)[C@H](O)[C@H]5O[C@@H]5O[C@H](CO)[C@@H](O)[C@H](O)[C@H]5O)[C@@](C)(CO)C4CC[C@@]2(C)[C@]1(C)C[C@H]3O (stereo not given in full) | – | -11.7% [at 11.6 µM]
5 | C=C(C)C1CC(O)C(C)C12CC(O)C1(C)OC1C2O (stereo not given) | 7.94 µM (active) | –
6 | CCN(CC)CCCCCCNc1cc(OC)cc2c(C)ccnc12 | inactive | –
7 | CN(C)CCN(Cc1ccc(-c2ccc(CNCCc3ccccc3)cc2)cc1)C(=O)CCC1CCCC1 | 15.8 µM (active) | –
8 | C=C1C(=O)O[C@@H]2C3=C(C)CCC[C@]3(C)CC[C@@]12O | inactive | –
9 | C=CC(=O)Nc1ccc(CN2C(=O)N(c3cc(OC)cc(OC)c3)Cc3cnc(Nc4ccc(N5CCN(C)CC5)cc4)nc32)cc1 | 15.8 µM (active) | –
10 | CNc1ccc([N+](=O)[O-])c(Nc2ccc3[nH]ncc3c2)n1 | inactive | –
